Source: ChEMBL document CHEMBL4513216, “Probing the Open Global Health Chemical Diversity Library for Multistage-Active Starting Points for Next-Generation Antimalarials” (ACS Infect Dis, 2020)
Out of some 69,000 compounds screened, about 8,600 (12%) showed an effect of 50% or more. For the sample, strong results were picked, then their nearest neighbours and some compounds at random.

These molecules were tested on Plasmodium berghei (assay: Screen against P. berghei liver stage (PbLuc), transformed with Luciferase, at 10uM). Conditions: tested at 10 uM.
Type: functional, HepG2

Row | SMILES | INHIBITION [%]
1 | Cc1cccc(CN2C(=O)CCC23CCN(c2ncc(F)cn2)CC3)n1 | -26.8
2 | Cc1cccc(S(=O)(=O)NC(=O)CCc2cscn2)c1 | 18.6
3 | COC1C[C@@H]2CN(C(=O)c3cccc4c3OCCO4)C[C@@H]2C1 (stereo not given in full) | 40.625
4 | Cc1cccc(N2CCC(NCc3cnc(C4CCC4)s3)CC2)n1 | 36.5
5 | CCC(=O)N1CCC(c2nc(C)c3c(n2)N(C)CCC3)CC1 | 34.1
6 | Cc1ccc(C(=O)N2CCCC2c2nnc3n2CCCCC3)o1 (stereo not given) | 8.47
7 | Cc1csc([C@H]2C[C@H]3CN(Cc4cc(C)on4)CC[C@@H]3O2)n1 | 46.6
8 | COc1ccccc1C1SCC(=O)Nc2n[nH]cc21 (stereo not given) | 42.6
9 | Cc1cc(N2CCCN(C(=O)Cc3ccc(O)c(Cl)c3)CC2)ccn1 | 65.1
10 | c1ccc(Cc2nnc(CN3CCCC3Cn3cccn3)o2)cc1 (stereo not given) | 24
11 | CN(C)[C@H]1CN(C(=O)CCCc2ccc(F)cc2)C[C@@H]1C1CC1 | 28.4
12 | Cc1noc(C)c1-c1nc(NCCN(C)C)ncc1-c1cnccn1 | -56.2
13 | COCCn1ccnc1C1CCCN(c2ncnc3c(C)csc23)C1 (stereo not given) | -0.529
14 | Cc1c(C(C)NC(=O)N2CCN(C3CCCC3)CC2)cnn1C (stereo not given) | 70.9
15 | Fc1cnc(N2CC[C@@H](N3CCOCC3)[C@@H]2Cc2cccnc2)nc1 | 43.8
16 | COCC(=O)N1CCC2(CC1)CCN(Cc1ccccn1)C2=O | 42.1
17 | CC(C)c1nc(CN(C)C(=O)c2cn3ccsc3n2)cs1 | 50.5
18 | CC(C)(N)c1nc(C(F)F)cc(=O)[nH]1 | -4.35
19 | Cc1cccc2c1nc1n2[C@@H](CNC(=O)c2ccccn2)COC1 | 37.4
20 | COCCNc1nc2c(c(NCC3CCOC3)n1)CCNCC2 (stereo not given) | 22.3
21 | Cc1nc(CN2CCN(C(=O)CCC(=O)c3ccccc3)CC2)no1 | -36.4
22 | COc1ccc(Nc2nc(N)c(C(C)=O)s2)cc1Cl | 17.6
23 | Cc1ncc2c(n1)CCCC2NC(=O)c1cnn(Cc2ccccc2)c1 (stereo not given) | 26.4
24 | CCC(C)N1Cc2c(C(=O)N3CCOCC3)nn(C)c2C1 (stereo not given) | 19.5

Row | SMILES | INHIBITION [%]
25 | CCOc1cc(C)nc(N2CCN(C(C)c3nc(C)no3)CC2)n1 (stereo not given) | 18.7
26 | O=C(Nc1nnc(C(F)F)s1)NC(CCO)c1cccs1 (stereo not given) | 13.8
27 | CC(c1ccon1)N(C)Cc1cc(O)c2cc(F)ccc2n1 (stereo not given) | 36
28 | O=C(Cc1ccc2c(c1)CCC2)NCCNc1ncccn1 | 45.9
29 | CNc1nc(C(=O)N2CCCC(COc3ccc(F)cc3)C2)cs1 (stereo not given) | 44.9
30 | CC(C)NC(=O)c1cccc(NC(=O)CCCc2nc(C(C)C)no2)c1 | -8.87
31 | Cc1c(C(=O)N2CCN(c3ccccn3)CC2)n(C)c2ccc(Cl)cc12 | 34
32 | CC(=O)N1CC[C@H]2[C@H](C[C@@H](Cn3cncn3)N2c2nccs2)C1 | 85.4
33 | Cc1cc(N2CCN(C(=O)c3cc(Cl)c[nH]3)CC2)nc(C)n1 | 5.76
34 | Cc1nc(C)c(CN2CCC(N(C)Cc3noc(C4CC4)n3)C2)s1 (stereo not given) | -19.9
35 | O=C(CN1CCOC(Cn2cccn2)C1)Nc1nncs1 (stereo not given) | 41.2
36 | Cc1ccc(F)cc1C(=O)N1CCOCC12CCCC2 | 69.1
37 | C[C@H]1CN(C(=O)c2cccc(F)c2Cl)CCN1S(C)(=O)=O | 61.1
38 | Cc1cnc(N2CC3(CCN(S(=O)(=O)C4CC4)C3)C2)nc1 | 40.3
39 | CCS(=O)(=O)Nc1ccc2c(c1)OCC(C)(C)C(=O)N2C | 25.8
40 | CCC[C@@H]1CN(Cc2ccc(N(C)C)nc2)C[C@H]1N(C)C | 36.5
41 | Cc1cccc(CN2C[C@@H]3CN(C(=O)c4ccsc4)C[C@@H]3C2=O)n1 | 23.6
42 | COCCN1CCO[C@H]2CN(C(=O)c3cccs3)C[C@H]21 | 77.7
43 | O=C(NC[C@]1(O)CN(Cc2ccccc2F)C[C@H]1O)c1cscn1 | 14.5
44 | CN(Cc1nc(N2CCCC2)ncc1-c1ccncc1)C(=O)C(C)(C)C | 21.6
45 | Cc1nn(CC(C)C)c(C)c1CC(=O)N1CCCC(CNS(C)(=O)=O)C1 (stereo not given) | 24.1
46 | CC(=O)NCC1(COc2cnccn2)C[C@@H](O)[C@@H](O)C1 (stereo not given in full) | -3.52
47 | COc1ccc2c(c1)CC(C(=O)N(C)CCCc1cnn(C)c1)CO2 (stereo not given) | -1.91
48 | Cc1occc1C(=O)N1CCC2(CC1)CN(c1ccccn1)CCO2 | 14.8

Row | SMILES | INHIBITION [%]
49 | COCCC(C)NC(=O)N1CCC(n2ccc(C(F)(F)F)n2)CC1 (stereo not given) | 15.7
50 | COc1cc(N2C[C@H]3CCC[C@@H](CN4CCCC4)[C@H]3C2)ncn1 | 76.5
51 | CNC(=O)CN(C)c1nc(-c2ccncc2)nc2c1CCN(C(C)=O)C2 | 31.8
52 | COc1ccc(-c2nnc(SCC(=O)NCC(C)C)[nH]2)c(OC)c1 | -30.8
53 | C[C@H](CCO)NS(=O)(=O)c1ccc(Br)cn1 | 21.7
54 | O=C(NC[C@]12COC[C@H]1CN(Cc1nccs1)C2)c1cscn1 | 47.9
55 | CC(NC(=O)CCCN(C)C)c1cn(-c2ccccc2)nn1 (stereo not given) | 21.8
56 | CC(C)CCN(C(=O)c1cccc(NC(N)=O)c1)C1CC1 | 12.4
57 | CC(=O)N1CCCC(c2cccc(-n3ccnc3)n2)C1 (stereo not given) | 36.7
58 | Cn1ccc2c(C(=O)N3CCCC(c4nnc[nH]4)C3)cccc21 (stereo not given) | -66.9
59 | O=c1[nH]c(COc2ccccc2Cl)nc2c1CCNC2 | 2.15
60 | c1csc(CN2CCn3c(Cn4cncn4)cnc3C2)n1 | 45.5
61 | Cc1nsc(C(=O)NCCc2ccc(S(N)(=O)=O)cc2)n1 | 69.5
62 | Cc1cccc(CN2CCCC3(Cc4ccccc4CNC3=O)C2)n1 (stereo not given) | 9.32
63 | O=C(c1ccoc1)N1CC[C@@H]2O[C@@H](COCc3ccccn3)CC[C@@H]21 | 53.2
64 | COC(=O)C(CNC(=O)Nc1nncs1)Cc1cccc(C)c1 (stereo not given) | 76.8
65 | Cc1ncsc1C(=O)N1CCC(O)(CN2CCc3ccccc3C2)C1 (stereo not given) | 45.6
66 | Cc1cc(NC(=O)NCCc2ccc(S(N)(=O)=O)cc2)n(C)n1 | -193
67 | CCc1nc(CN2CCCN(c3nn4cc(C)nc4s3)CC2)no1 | 85.2
68 | Cn1cccc1C(=O)N1CCN(Cc2cccnc2)c2ncccc2C1 | 10.5
69 | Cn1nc(C(=O)NCc2ccc(OC3CCCCC3)nc2)ccc1=O | 47.7
70 | CCC(=O)N1CCc2c(O)nc(C3CCCCN3C(=O)C3CC3)nc2C1 (stereo not given) | -7.6
71 | N#Cc1ccc(SCCC(=O)NC(N)=O)cc1 | -33.4
72 | CC(C)c1nnc(NC(=O)Cc2ccc(F)cc2)[nH]1 | 51.1

Row | SMILES | INHIBITION [%]
73 | CN(C)CCCN(C)C1CCN(c2cccc(-c3cscn3)c2)CC1 | 52.2
74 | Cc1cc(NCc2csc(-c3ccsc3)n2)no1 | -92.1
75 | Fc1cnc(N2CC3(CCN(Cc4ccsc4)C3)C2)nc1 | 52
76 | CS(=O)(=O)c1ccc(CN2CCCCC2c2cccc(F)c2)cc1 (stereo not given) | 34
77 | COc1ccc(C2(C(=O)N3C[C@@H](C(=O)O)[C@H](C(C)C)C3)CC2)cc1 | -17.3
78 | COc1cccc(C2CCN(c3ccc4cc[nH]c4n3)C2)c1OC (stereo not given) | 89.9
79 | CCNS(=O)(=O)c1ccc(C)c(C(=O)N(C)Cc2ccco2)c1 | 26.8
80 | COC(=O)c1ccc(N2CCN(C(=O)c3ccc(O)nc3)C(C)C2)cc1 (stereo not given) | 2.97
81 | OC1(Cn2ccc3ccncc32)CCN(Cc2ccccn2)CC1 | 37
82 | Oc1nc(N2CCCC2)nc2nccc(-c3ccccn3)c12 | -13
83 | O=C(OCC1CCN(c2ccccc2)C1)c1cscn1 (stereo not given) | 51.7
84 | O=C(NC1CCC(N2C(=O)CCC2=O)CC1)c1c[nH]c2ccccc12 (stereo not given) | 76.7
85 | Cc1ccccc1C(=O)N1CCOCC1CN(C)C (stereo not given) | 1.06
86 | Cc1nc2c(c(NC(C)C)n1)CCN(C(=O)c1cc[nH]n1)CC2 | 34.6
87 | COc1ccc(CN2CCn3cccc3C2C)cc1F (stereo not given) | 59.4
88 | CNc1snc(C)c1C(=O)NC(C)CC(=O)c1cccs1 (stereo not given) | 44.6
89 | Nc1ccncc1-n1cc(CCO)cn1 | 33.3
90 | Cc1ccc2c(n1)N(Cc1ccncc1)CCN(S(C)(=O)=O)C2 | 36.9
91 | CNS(=O)(=O)Cc1cccc(CNc2ccc(C#N)cn2)c1 | -55
92 | O=C(Nc1cc(F)ccc1OCC1CCCO1)c1ccccn1 (stereo not given) | -25.9
93 | CCCN(CCC)C(=O)CN(C)Cc1cnc(C)s1 | 23.2
94 | O=C(c1cc(-n2cccn2)ccc1Cl)N1CCC(N2CCCC2=O)CC1 | 18.5
95 | COc1c(CNC2CCc3c(F)cccc32)c(C)nn1C (stereo not given) | -16
